Article PMC5540273 (PLoS ONE, 2017)

Tests used:
Conditions in all cases: concentration: 1 μM, replicates: in singlicate; n = 1
CDK3 = system: CDK3
CDK4-cyclinD1 = system: CDK4-cyclinD1
CDK4-cyclinD3 = system: CDK4-cyclinD3
CDK4 = system: CDK4
CDK5 = system: CDK5
CDK7 = system: CDK7
CDK8 = system: CDK8
CDK9 = system: CDK9
CDKL1 = system: CDKL1
CDKL2 = system: CDKL2
CDKL3 = system: CDKL3
CDKL5 = system: CDKL5
CHEK1 = system: CHEK1
CHEK2 = system: CHEK2
CIT = system: CIT
CLK1 = system: CLK1
CLK2 = system: CLK2
CLK3 = system: CLK3
CLK4 = system: CLK4
CSF1R-autoinhibited = system: CSF1R-autoinhibited
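Note: KINOMEscan kinase panel screen.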

Cc1cc(Nc2nc(-c3cccc(C)n3)nc3ccccc23)ccn1 [GW872411]
%Inh (CDK3): 0% | %Inh (CDK4-cyclinD1): 0% | %Inh (CDK4-cyclinD3): 0% | %Inh (CDK4): 0% | %Inh (CDK5): 0% | %Inh (CDK7): 0% | %Inh (CDK8): 0% | %Inh (CDK9): 0% | %Inh (CDKL1): 17% | %Inh (CDKL2): 0% | %Inh (CDKL3): 0% | %Inh (CDKL5): 0% | %Inh (CHEK1): 0% | %Inh (CHEK2): 0% | %Inh (CIT): 0% | %Inh (CLK1): 11% | %Inh (CLK2): 0% | %Inh (CLK3): 0% | %Inh (CLK4): 0% | %Inh (CSF1R-autoinhibited): 0%

O=C(Nc1ccc2c(c1)OCO2)NC1CCN(c2ccnc(NCc3ccc(F)cc3)n2)CC1 [GSK1379859]
%Inh (CDK3): 0% | %Inh (CDK4-cyclinD1): 0% | %Inh (CDK4-cyclinD3): 0% | %Inh (CDK4): 13% | %Inh (CDK5): 0% | %Inh (CDK7): 0% | %Inh (CDK8): 0% | %Inh (CDK9): 0% | %Inh (CDKL1): 9% | %Inh (CDKL2): 13% | %Inh (CDKL3): 0% | %Inh (CDKL5): 3% | %Inh (CHEK1): 19% | %Inh (CHEK2): 0% | %Inh (CIT): 0% | %Inh (CLK1): 23% | %Inh (CLK2): 0% | %Inh (CLK3): 0% | %Inh (CLK4): 10% | %Inh (CSF1R-autoinhibited): 0%

COc1ccc(-c2cc3c(C)nc(N)nc3n([C@H]3CC[C@H](OCCO)CC3)c2=O)cn1
%Inh (CDK3): 0% | %Inh (CDK4-cyclinD1): 0% | %Inh (CDK4-cyclinD3): 0% | %Inh (CDK4): 0% | %Inh (CDK5): 19% | %Inh (CDK7): 14% | %Inh (CDK8): 0% | %Inh (CDK9): 4% | %Inh (CDKL1): 10% | %Inh (CDKL2): 0% | %Inh (CDKL3): 29% | %Inh (CDKL5): 0% | %Inh (CHEK1): 0% | %Inh (CHEK2): 12% | %Inh (CIT): 0% | %Inh (CLK1): 0% | %Inh (CLK2): 0% | %Inh (CLK3): 0% | %Inh (CLK4): 0% | %Inh (CSF1R-autoinhibited): 12%

Nc1nc(N)c2nc(-c3ccccc3)[nH]c2n1 [SKF-12778]
%Inh (CDK3): 1% | %Inh (CDK4-cyclinD1): 20% | %Inh (CDK4-cyclinD3): 0% | %Inh (CDK4): 0% | %Inh (CDK5): 5% | %Inh (CDK7): 7% | %Inh (CDK8): 23% | %Inh (CDK9): 0% | %Inh (CDKL1): 0% | %Inh (CDKL2): 2% | %Inh (CDKL3): 2% | %Inh (CDKL5): 4% | %Inh (CHEK1): 0% | %Inh (CHEK2): 0% | %Inh (CIT): 17% | %Inh (CLK1): 36% | %Inh (CLK2): 11% | %Inh (CLK3): 13% | %Inh (CLK4): 32% | %Inh (CSF1R-autoinhibited): 0%

CCn1c(-c2nonc2N)nc2ccccc21 [SB-693162/GW549034]
%Inh (CDK3): 48% | %Inh (CDK4-cyclinD1): 0% | %Inh (CDK4-cyclinD3): 46% | %Inh (CDK4): 13% | %Inh (CDK5): 12% | %Inh (CDK7): 20% | %Inh (CDK8): 0% | %Inh (CDK9): 0% | %Inh (CDKL1): 8% | %Inh (CDKL2): 0% | %Inh (CDKL3): 3% | %Inh (CDKL5): 25% | %Inh (CHEK1): 0% | %Inh (CHEK2): 0% | %Inh (CIT): 31% | %Inh (CLK1): 0% | %Inh (CLK2): 0% | %Inh (CLK3): 0% | %Inh (CLK4): 0% | %Inh (CSF1R-autoinhibited): 8%

COc1ccc(-c2coc3ccc(-c4nnc(SCc5cccc(C#N)c5)o4)cc23)cc1
%Inh (CDK3): 0% | %Inh (CDK4-cyclinD1): 0% | %Inh (CDK4-cyclinD3): 0% | %Inh (CDK4): 0% | %Inh (CDK5): 18% | %Inh (CDK7): 9% | %Inh (CDK8): 0% | %Inh (CDK9): 0% | %Inh (CDKL1): 5% | %Inh (CDKL2): 0% | %Inh (CDKL3): 0% | %Inh (CDKL5): 9% | %Inh (CHEK1): 0% | %Inh (CHEK2): 0% | %Inh (CIT): 5% | %Inh (CLK1): 47% | %Inh (CLK2): 10% | %Inh (CLK3): 0% | %Inh (CLK4): 57% | %Inh (CSF1R-autoinhibited): 0%

Cc1nc(N(C)[C@H]2CN(C(=O)CC#N)CC[C@H]2C)c2cc[nH]c2n1
%Inh (CDK3): 2% | %Inh (CDK4-cyclinD1): 0% | %Inh (CDK4-cyclinD3): 23% | %Inh (CDK4): 0% | %Inh (CDK5): 16% | %Inh (CDK7): 11% | %Inh (CDK8): 0% | %Inh (CDK9): 0% | %Inh (CDKL1): 0% | %Inh (CDKL2): 0% | %Inh (CDKL3): 0% | %Inh (CDKL5): 6% | %Inh (CHEK1): 48% | %Inh (CHEK2): 0% | %Inh (CIT): 0% | %Inh (CLK1): 13% | %Inh (CLK2): 15% | %Inh (CLK3): 0% | %Inh (CLK4): 0% | %Inh (CSF1R-autoinhibited): 0%

CC(C)(C)c1ccc(C(=O)Nc2cn3cc(-c4ccccc4)ccc3n2)cc1
%Inh (CDK3): 12% | %Inh (CDK4-cyclinD1): 14% | %Inh (CDK4-cyclinD3): 0% | %Inh (CDK4): 0% | %Inh (CDK5): 0% | %Inh (CDK7): 5% | %Inh (CDK8): 5% | %Inh (CDK9): 6% | %Inh (CDKL1): 29% | %Inh (CDKL2): 5% | %Inh (CDKL3): 0% | %Inh (CDKL5): 0% | %Inh (CHEK1): 4% | %Inh (CHEK2): 0% | %Inh (CIT): 2% | %Inh (CLK1): 33% | %Inh (CLK2): 7% | %Inh (CLK3): 9% | %Inh (CLK4): 7% | %Inh (CSF1R-autoinhibited): 0%

CCC(=O)c1c(-c2ccccc2)c2cc(Cl)ccc2c(=O)n1Cc1cc(S(C)(=O)=O)n(CC(F)F)n1
%Inh (CDK3): 0% | %Inh (CDK4-cyclinD1): 0% | %Inh (CDK4-cyclinD3): 0% | %Inh (CDK4): 0% | %Inh (CDK5): 0% | %Inh (CDK7): 0% | %Inh (CDK8): 0% | %Inh (CDK9): 2% | %Inh (CDKL1): 0% | %Inh (CDKL2): 0% | %Inh (CDKL3): 2% | %Inh (CDKL5): 8% | %Inh (CHEK1): 13% | %Inh (CHEK2): 0% | %Inh (CIT): 0% | %Inh (CLK1): 8% | %Inh (CLK2): 0% | %Inh (CLK3): 0% | %Inh (CLK4): 0% | %Inh (CSF1R-autoinhibited): 0%

Cc1ccccc1COc1cc(-n2cnc3cc(Cl)ccc32)sc1C(N)=O [GW813349]
%Inh (CDK3): 0% | %Inh (CDK4-cyclinD1): 25% | %Inh (CDK4-cyclinD3): 3% | %Inh (CDK4): 0% | %Inh (CDK5): 0% | %Inh (CDK7): 0% | %Inh (CDK8): 14% | %Inh (CDK9): 0% | %Inh (CDKL1): 34% | %Inh (CDKL2): 13% | %Inh (CDKL3): 23% | %Inh (CDKL5): 2% | %Inh (CHEK1): 0% | %Inh (CHEK2): 0% | %Inh (CIT): 21% | %Inh (CLK1): 18% | %Inh (CLK2): 3% | %Inh (CLK3): 0% | %Inh (CLK4): 6% | %Inh (CSF1R-autoinhibited): 0%
